Data as given in PMC5540273 (PLoS ONE, 2017).

Tests used:
Conditions in all cases: concentration: 1 μM, replicates: in singlicate; n = 1
EPHA7 = test system: EPHA7
EPHA8 = test system: EPHA8
EPHB1 = test system: EPHB1
EPHB2 = test system: EPHB2
EPHB3 = test system: EPHB3
EPHB4 = test system: EPHB4
EPHB6 = test system: EPHB6
ERBB2 = test system: ERBB2
ERBB3 = test system: ERBB3
ERBB4 = test system: ERBB4
ERK1 = test system: T1, ERK1
T1 construct: gene MAPK3

ERK2 = test system: T2, ERK2
T2 construct: gene MAPK1

ERK3 = test system: T3, ERK3
T3 construct: gene MAPK6

ERK4 = test system: T4, ERK4
T4 construct: gene MAPK4

ERK5 = test system: T5, ERK5
T5 construct: gene MAPK7

ERK8 = test system: T6, ERK8
T6 construct: gene MAPK15

ERN1 = test system: ERN1
FAK = test system: T7, FAK
T7 construct: gene PTK2

FER = test system: FER
FES = test system: FES
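Note: KINOMEscan kinase panel screen.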

Row | SMILES | %Inh (EPHA7) | %Inh (EPHA8) | %Inh (EPHB1) | %Inh (EPHB2) | %Inh (EPHB3) | %Inh (EPHB4) | %Inh (EPHB6) | %Inh (ERBB2) | %Inh (ERBB3) | %Inh (ERBB4) | %Inh (ERK1) | %Inh (ERK2) | %Inh (ERK3) | %Inh (ERK4) | %Inh (ERK5) | %Inh (ERK8) | %Inh (ERN1) | %Inh (FAK) | %Inh (FER) | %Inh (FES)
1 | Nc1cccc(-c2ccc3c(N)n[nH]c3c2)c1 [GSK2193613] | 9% | 29% | 9% | 0% | 13% | 14% | 14% | 0% | 0% | 0% | 0% | 0% | 11% | 14% | 0% | 15% | 4% | 16% | 11% | 16%
2 | N#CC1(c2cccc(C(=O)Nc3cccc(Oc4ccc5nc(NC(=O)C6CC6)sc5n4)c3)c2)CC1 | 0% | 98.9% | 95.8% | 100% | 50% | 95.9% | 99.5% | 22% | 0% | 0% | 0% | 0% | 0% | 0% | 0% | 29% | 0% | 17% | 22% | 0%
3 | COc1cccc(CC(=O)N2CCc3cc(-c4cn(C)c5ncnc(N)c45)ccc32)c1 [GSK2608899] | 10% | 11% | 24% | 14% | 7% | 0% | 64% | 0% | 0% | 0% | 6% | 13% | 0% | 12% | 0% | 17% | 19% | 8% | 17% | 0%
4 | Cc1ccc(O)cc1Nc1ccnc2cc(-c3ccc(CN4CCCCC4)o3)ccc12 [GW557777] | 0% | 99.7% | 100% | 98.9% | 95.3% | 99.7% | 83% | 0% | 7% | 0% | 0% | 0% | 0% | 8% | 20% | 0% | 23% | 0% | 11% | 7%
5 | CC(=O)Nc1cn2nc(Oc3cccc(NC(=O)c4cccc(C(F)(F)F)c4)c3)ccc2n1 | 7% | 99.5% | 95.1% | 98.6% | 5% | 90.9% | 98.1% | 6% | 41% | 4% | 0% | 0% | 0% | 0% | 0% | 19% | 0% | 13% | 3% | 0%
6 | Cn1cc(-c2cnc(N)c3c(-c4ccc5c(c4)CCN5C(=O)Cc4ccccc4)csc23)cn1 [GSK2593074] | 6% | 8% | 6% | 2% | 4% | 9% | 98.3% | 0% | 4% | 0% | 0% | 0% | 0% | 0% | 15% | 11% | 28% | 7% | 10% | 14%
7 | COc1cccc(C2=C(Nc3cccc(O)c3)C(=O)NC2=O)c1 [SB-390771] | 10% | 18% | 11% | 16% | 31% | 16% | 49% | 23% | 0% | 2% | 3% | 0% | 6% | 26% | 0% | 16% | 0% | 0% | 0% | 2%
8 | Cn1cc(-c2ccc3c(c2)CCN3C(=O)Cc2cc(F)cc(C(F)(F)F)c2)c2c(N)ncnc21 [GSK2635225] | 2% | 2% | 21% | 15% | 12% | 8% | 44% | 10% | 0% | 0% | 15% | 0% | 0% | 24% | 0% | 8% | 6% | 11% | 34% | 0%
9 | CCn1c(-c2nonc2N)nc2c(-c3ccccc3)ncc(OCCCN)c21.O=C(O)C(F)(F)F.O=C(O)C(F)(F)F [GSK260205] | 6% | 10% | 0% | 0% | 0% | 7% | 0% | 89% | 0% | 41% | 0% | 0% | 0% | 0% | 0% | 0% | 11% | 0% | 10% | 0%
